From the supplement of paper PMC10720658
± gives the standard deviation of the averaged measurements.

Test system: AEK1 (Tb927.3.2440)
Assay: percent reduction in TR-FRET probe signal relative to DMSO control; higher = stronger displacement of ATP-site probe (binding)
Settings: 1 µM; incubation time 1 h

Structure (SMILES)	percent reduction in TR-FRET probe signal
CC(C)c1cnn2c(NCc3ccccc3)cc(NCCCCCCN)nc12.Cl	-3.89 ± 4.8%
COc1ccc(S(=O)(=O)N(C(C)=O)c2ccccc2/C=C/c2cc[n+]([O-])cc2)cc1	-0.117 ± 12%
CS(=O)(=O)c1cccc(CNc2nc(Nc3ccc4c(c3)CCC(=O)N4)ncc2C(F)(F)F)c1	39.5 ± 13%
CO[C@H]1C[C@@H]2CC[C@@H](C)[C@@](O)(O2)C(=O)C(=O)N2CCCC[C@H]2C(=O)O[C@H]([C@H](C)C[C@@H]2CC[C@@H](OP(C)(C)=O)[C@H](OC)C2)CC(=O)[C@H](C)/C=C(\C)[C@@H](O)[C@@H](OC)C(=O)[C@H](C)C[C@H](C)/C=C/C=C/C=C/1C [Ridaforolimus (Deforolimus, MK-8669)]	1.74 ± 22%
O=C1Nc2cc(Br)ccc2/C1=C1/Nc2ccccc2/C1=N\O	2.19 ± 11%
Cc1nc(Nc2cnn(C3CCNCC3)c2)nc2c1N(C)C(=O)c1cc3ccccc3cc1N2C	-10.5 ± 7.1%
CS(=O)(=O)O.O=C(Nc1cccc(Cl)c1)Nc1ncc(CCNc2ncnc3ccsc23)s1 [SNS-314 Mesylate]	0.813 ± 5%
